About 79,000 compounds went through this panel and 15% of them were active in at least one assay; those are over-represented in the sample as a whole. A number with no mark means an inactive call. Calls of active or inactive are those of the source. Rule as the data show it: active = growth inhibition above about 70%; inactive = the rest.
Experiment: NCI Yeast Anticancer Drug Screen. Data for the mgt1 strain (AID 153)
Details: S. cerevisiae mgt1 mutant growth inhibition, active compounds read high
Method: Growth inhibition of yeast strains with defined genetic alterations is measured as a screen for potential anti-cancer activity. Selected strains with alterations in DNA damage repair or cell cycle control were exposed to compounds and growth inhibition was measured relative to vehicle treated controls. The strain used in this assay is mgt1

Structure (SMILES)	growth inhibition (at 1.2 µM) [%]	growth inhibition (at 3.7 µM)	growth inhibition (at 11.0 µM)	growth inhibition (at 33.0 µM)	growth inhibition (at 100.0 µM)
COc1ccc2[nH]cc([C@@H]3C4CCC(C4)[C@H]3NCc3cccc(CN[C@H]4C5CCC(C5)[C@@H]4c4c[nH]c5ccc(OC)cc45)c3)c2c1	-36	-47%	-38%	42%	98% (active)
Nc1ccc2c(c1)C(=O)c1ccc(F)cc1-2	2	9%	15%	24%	19%
CCCCCCCCCCCC1N=C(N)NC(CCCO)=C1C(=O)OC (stereo not given)	46	99% (active)	100% (active)	99% (active)	99% (active)
Cc1ccc(Cl)cc1NC(=O)OCCN(C)C(=O)Nc1cc(Cl)ccc1C	-29	-28%	-29%	-24%	2%
Cc1ccccc1N=Cc1cc(Cl)ccc1O	-1	-4%	-2%	14%	89% (active)
Cc1cccc(C(C)(C)C)c1NC(=O)C(C#N)C1=C(Cl)C(=O)c2ccccc2C1=O (stereo not given)	19	32%	49%	98% (active)	97% (active)
C=C1C(=O)OC2CC1C(OC(C)=O)C/C(C)=C/CC/C(C)=C\CCC2(C)O (stereo not given)	-14	3%	13%	28%	80% (active)
Cc1cccc(/C=N/NC(=S)N2CCCC2)n1	-13	-14%	18%	94% (active)	96% (active)

Reference: PubChem BioAssay (NCI)
